{"source": "PubChem BioAssay (Tox21)", "note": "Inconclusive results are not listed. Activity calls are given as the source filed them. Calls follow the shape of the dose curve; as a rule, active = well fitted inhibition curve with a large enough effect in the repeat runs; inconclusive = weak or mixed curves; inactive = no such curve, though single readings can be large or run the other way. % is scaled to controls: 0 for no effect and ±100 for the full control effect; potency is read from the fitted curve at half-maximal effect."}
{"target": "Cytochrome P450 1A2 (Homo sapiens) (UniProt P05177)", "sequence (P05177 whole entry, looked up)": "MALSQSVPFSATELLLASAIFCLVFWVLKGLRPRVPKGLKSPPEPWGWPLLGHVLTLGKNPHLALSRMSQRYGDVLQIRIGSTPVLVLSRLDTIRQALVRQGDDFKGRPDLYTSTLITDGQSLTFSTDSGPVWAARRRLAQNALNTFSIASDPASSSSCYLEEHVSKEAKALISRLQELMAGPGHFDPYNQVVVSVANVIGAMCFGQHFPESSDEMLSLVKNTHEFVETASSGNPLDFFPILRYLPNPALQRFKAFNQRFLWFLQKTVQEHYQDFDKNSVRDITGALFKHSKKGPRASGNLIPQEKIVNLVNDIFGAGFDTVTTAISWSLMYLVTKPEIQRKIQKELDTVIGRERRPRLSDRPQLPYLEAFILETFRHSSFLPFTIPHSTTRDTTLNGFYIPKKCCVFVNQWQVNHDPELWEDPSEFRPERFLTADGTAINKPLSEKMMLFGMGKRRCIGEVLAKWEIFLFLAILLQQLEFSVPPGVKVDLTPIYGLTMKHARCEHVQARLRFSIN", "assay": "Cytochrome P450 Family 1 Subfamily A Member 2 (CYP1A2) small molecule antagonists: luciferase reporter qHTS assay (AID 1671199); also: nearly all actives have a fitted effect of over 50% in size", "conditions": "P450-Glo CYP1A2 enzyme, luciferin luminescence, 1 h; series mostly up to 115 µM; activity change, negative = inhibition: at the top concentration", "excerpt": "National Center for Advancing Translational Sciences [NCATS]\nU.S. Environmental Protection Agency [EPA]\nNational Institutes of Environmental Health Sciences [NIEHS]\nNational Toxicology Program [NTP]\nU.S. Food and Drug Administration [FDA]\nCytochrome P450 (CYP) enzymes are membrane-bound hemeproteins that play a key role in metabolism of drugs and xenobiotics. Evaluation of the effect of chemicals on CYP isozymes is useful to minimize the adverse drug reactions and toxicities in drug development process. Tox21 chemicals were tested for their effect on CYP enzyme activities by using P450-Glo (TM) screening systems (Promega Corporation, Madison, WI). These systems provide a luminescent method containing proluciferin substrates and are converted to luciferin products by CYP isozymes. The luciferin products formed are detected with a luciferin detection reagent, and the amount of light produced is proportional to CYP activity. P450-Glo (TM) CYP1A2 screening system (Catalog. No. V9770) was used to detect the compounds that interfere in CYP1A2 activity. The positive control compound used for CYP1A2 assay is furafylline (Sigma-Aldrich, St. Louis, MO).\nTox21 Assay Protocol Summary:\nTwo ul of enzyme-substrate mix was dispensed into medium binding white/solid 1536-well plates (Greiner Bio-One North America Inc., Monroe, NC) using a BioRaptr Flying Reagent Dispenser (FRD, Beckman Coulter, Brea, CA). Compounds dissolved in DMSO and positive control (furafyllline) were transferred to the assay plates at 23 nl using a Pintool station (Wako, San Diego, CA). The assay plates were incubated at room temperature for 10 min. Then 2 ul of NADPH regeneration solution was added to each well of the assay plates using an FRD and incubated at room temperature for 1 h. The reaction was stopped by adding 4 ul of detection reagent using an FRD and after 20 min incubation at room temperature the luminescence signal was measured using a ViewLux plate reader (Perkin Elmer, Shelton, CT). Data were expressed as relative luminescence units."}
{"smiles": "O=c1[nH]cccc1O", "activity change, negative = inhibition": "-5.83% (inactive)"}
{"smiles": "CCSCC", "activity change, negative = inhibition": "-14.4% (inactive)"}
{"smiles": "ClC(c1ccccc1)(c1ccccc1)c1ccccc1", "activity change, negative = inhibition": "-18.1% (inactive)"}
{"smiles": "O[Si](c1ccccc1)(c1ccccc1)c1ccccc1", "activity change, negative = inhibition": "-20.1% (inactive)"}
{"smiles": "Oc1ccc(C2(c3ccc(O)c(C4CCCCC4)c3)CCCCC2)cc1C1CCCCC1", "activity change, negative = inhibition": "-20.4% (inactive)"}
{"smiles": "CCOc1nc(F)cc2nc(S(=O)(=O)Nc3c(Cl)cccc3C(=O)OC)nn12", "activity change, negative = inhibition": "12.2% (inactive)"}
{"smiles": "CCn1c2ccccc2c2ccccc21", "Potency": "3.99 µM (active)"}
{"smiles": "C=Cc1ccc(O)c(OC)c1", "Potency": "35.6 µM (active)"}
{"smiles": "C=CC(=O)OCCOC1C2CCC1C1CC=CC12", "note": "(stereo not given)", "activity change, negative = inhibition": "-16.8% [at 23.6 µM] (inactive)"}
{"smiles": "O=C(O)C[C@H](O)C[C@H](O)/C=C/c1c(C2CC2)nc2ccccc2c1-c1ccc(F)cc1", "activity change, negative = inhibition": "-11.8% [at 23.6 µM] (inactive)"}
{"smiles": "O=C(NCc1ncc(C(F)(F)F)cc1Cl)c1c(Cl)cccc1Cl", "Potency": "31.7 µM (active)"}
{"smiles": "C1=CCCC1", "activity change, negative = inhibition": "5.57% (inactive)"}
{"smiles": "Cc1cccc2c1ccc1ccccc12", "Potency": "6.33 µM (active)"}
{"smiles": "c1ccc2cc3c4ccccc4c4ccccc4c3cc2c1", "Potency": "0.225 µM (active)"}
{"smiles": "c1ccc(-c2ccc(C(c3ccccc3)n3ccnc3)cc2)cc1", "note": "(stereo not given)", "Potency": "5.49 µM (active)"}
{"smiles": "COCCC(=O)OC", "activity change, negative = inhibition": "-19.2% (inactive)"}
{"smiles": "CCCCCN=C(N)N/N=C/c1c[nH]c2ccc(OC)cc12", "Potency": "4.9 µM (active)"}
{"smiles": "Clc1nc(C(Cl)(Cl)Cl)c(Cl)c(Cl)c1Cl", "Potency": "2.52 µM (active)"}
{"smiles": "CC(C)(c1ccc(Oc2ccc(N)cc2)cc1)c1ccc(Oc2ccc(N)cc2)cc1", "activity change, negative = inhibition": "-18% (inactive)"}
{"smiles": "CCCCCc1ccc(O)cc1", "Potency": "63.3 µM (active)"}
{"smiles": "N#Cc1nc(Cl)c(Cl)c(Cl)c1Cl", "Potency": "5.03 µM (active)"}
{"smiles": "COc1cccc(-c2ccc(/C=C\\CN3CCCCCC3)cc2Cl)c1", "Potency": "56.1 µM (active)"}
{"smiles": "Cc1c(Cl)c(=O)oc2cc(O)ccc12", "Potency": "17.8 µM (active)"}
{"smiles": "CCCC(=O)c1cc(O)c(O)cc1O", "Potency": "37.7 µM (active)"}
{"smiles": "Cc1ccc(C=O)cc1", "activity change, negative = inhibition": "-6.07% [at 53 µM] (inactive)"}
{"smiles": "C=CC(=O)O[C@H]1C[C@@H]2CC[C@@]1(C)C2(C)C", "activity change, negative = inhibition": "-19.4% (inactive)"}
{"smiles": "CCCC(C)C=O", "note": "(stereo not given)", "activity change, negative = inhibition": "-10.1% (inactive)"}
{"smiles": "N#CCCOCCC#N", "activity change, negative = inhibition": "-1.53% (inactive)"}
{"smiles": "c1ccc(-c2ccccc2-c2ccccc2)cc1", "Potency": "3.17 µM (active)"}
{"smiles": "c1ccc2c(c1)-c1ccc3ccc4cccc5cc-2c1c3c45", "Potency": "0.219 µM (active)"}
{"smiles": "O=C1C=CC(=O)N1c1cccc(N2C(=O)C=CC2=O)c1", "Potency": "15.9 µM (active)"}
{"smiles": "CCCCCCCCCCCCCCCCC(C(=O)O)C(O)(CC(=O)O)C(=O)O", "note": "(stereo not given)", "activity change, negative = inhibition": "15.7% [at 53 µM] (inactive)"}
{"smiles": "O=C(Nc1ccc([N+](=O)[O-])cc1)Nc1ccc([N+](=O)[O-])cc1", "note": "(tested in a mixture with another compound)", "activity change, negative = inhibition": "-9.37% [at 53 µM] (inactive)"}
{"smiles": "C=C1CC[C@H]2O[C@]2(C)CC[C@@H]2[C@@H]1CC2(C)C", "activity change, negative = inhibition": "0.185% (inactive)"}
{"smiles": "NCc1cccc(C2CCN(C(=O)c3ccc(C#Cc4ccccc4F)o3)CC2)c1", "Potency": "71 µM (active)"}
{"smiles": "CC(C)(C)C1=CC(=O)C(C(C)(C)C)=CC1=O", "Potency": "17.4 µM (active)"}
{"smiles": "CC1=CC[C@@H](C(C)(C)O)CC1", "activity change, negative = inhibition": "-12.7% (inactive)"}
{"smiles": "COc1c(Br)cc(Br)c(C)c1Br", "Potency": "3.56 µM (active)"}
{"smiles": "CCOc1ccc([N+](=O)[O-])cc1", "Potency": "32.2 µM (active)"}
{"smiles": "Cc1ccc2sc3cccc(C)c3c2c1", "Potency": "2.52 µM (active)"}
